Experiment in all cases: NCI-60 one-dose screen, 48 h (100 = growth as untreated, 0 = no growth, -100 = all killed)
One experiment relates to HCT-15 colon. The settings on record: 10 µM unless noted.
Another experiment concerns HT29 colon. The settings on record: 10 µM unless noted.
In another experiment the test system is SNB-75 CNS. The following applies: 10 µM unless noted.
A further experiment concerns SNB-19 CNS. The settings on record: 10 µM unless noted.
In another experiment the test system is U251 CNS. The following applies: 10 µM unless noted.
In the next experiment the test system is PC-3 prostate. The settings on record: 10 µM unless noted.
A further experiment concerns SK-MEL-5 melanoma. The settings on record: 10 µM unless noted.
A further experiment has as its system UACC-62 melanoma. The following applies: 10 µM unless noted.
Another experiment has as its system LOX IMVI melanoma. The following applies: 10 µM.
A further experiment concerns SK-MEL-28 melanoma. The following applies: 10 µM unless noted.
Another experiment deals with SK-MEL-2 melanoma. The settings on record: 10 µM unless noted.
In a further experiment the test system is SN12C renal. The settings on record: 10 µM unless noted.
For the next experiment, the system named is UO-31 renal. The settings on record: 10 µM unless noted.
For the next experiment, the system named is TK-10 renal. The settings on record: 10 µM unless noted.
The subject of a further experiment is ACHN renal. The following applies: 10 µM unless noted.
A further experiment deals with CAKI-1 renal. The settings on record: 10 µM unless noted.
Another experiment has as its system A498 renal. The settings on record: 10 µM unless noted.
The next experiment relates to CCRF-CEM leukemia. The settings on record: 10 µM unless noted.
Another experiment deals with MOLT-4 leukemia. The settings on record: 10 µM unless noted.
The next experiment deals with EKVX NSCLC. The settings on record: 10 µM unless noted.

Molecules are shown by their SMILES. This is part of a sample that, as a whole, favours compounds with a hit. Of some 83,000 tested, about 20% had one in any assay.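 Results are percent growth after 48 hours of single-concentration exposure. 100 means growth as in untreated cells, lower positive values show inhibition; negative values down to -100 show cell death.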 Unmarked numbers belong to inactive results. Calls of active or inactive are those of the source. The calls were made as follows: active = growth percent below 10; inactive = the rest.

Consider `Cc1ccc(C)c2c1CCC2=O`, for which the growth is 100% with HCT-15 colon; 105% with HT29 colon; 86.1% with SNB-75 CNS; 93% with SNB-19 CNS; 103% in the experiment on U251 CNS; 98.6% in the experiment on PC-3 prostate. Also, the growth in the experiment on SK-MEL-5 melanoma was 97.5%; in the experiment on UACC-62 melanoma it was 99.9%; in the experiment with LOX IMVI melanoma, 96.2%; in the experiment with SK-MEL-28 melanoma, 104%; in the experiment on SK-MEL-2 melanoma, 122%; with SN12C renal, 102%. For the same compound, the growth was 90.6% with UO-31 renal; 105% in the experiment with TK-10 renal; 102% in the experiment on ACHN renal; 95.9% with CAKI-1 renal; 56.8% in the experiment with A498 renal; -32.7% (active) in the experiment on CCRF-CEM leukemia. Further, in the experiment on MOLT-4 leukemia, the growth is 121%.

For `COC1CC(OC(=O)c2ccc([N+](=O)[O-])cc2)C(COC(=O)c2ccc([N+](=O)[O-])cc2)O1` (configuration not stated), the growth is 100% in the experiment on HCT-15 colon; 121% with HT29 colon; 87.3% in the experiment on SNB-75 CNS; 101% in the experiment on SNB-19 CNS; 97.2% with U251 CNS; 89.8% with PC-3 prostate. For the same compound, the growth in the experiment with SK-MEL-5 melanoma was 95.7%; in the experiment on UACC-62 melanoma, 98.1%; with LOX IMVI melanoma, 103%; with SK-MEL-28 melanoma, 101%; in the experiment with SK-MEL-2 melanoma it was 127%; in the experiment on SN12C renal it was 98.9%. The growth was 95.6% with UO-31 renal; 124% in the experiment on TK-10 renal; 112% with ACHN renal; 94% in the experiment with CAKI-1 renal; 83.5% with A498 renal; 98.1% in the experiment on CCRF-CEM leukemia. Besides, in the experiment with MOLT-4 leukemia, the growth is 103%.

`CC(O)C(F)(F)C(F)(F)C(F)(F)F` (configuration not stated): the growth in the experiment on HCT-15 colon is 88.2%; in the experiment on HT29 colon, 99.9%; in the experiment on SNB-75 CNS it was 103%; in the experiment on SNB-19 CNS, 112%; in the experiment with U251 CNS, 103%; with PC-3 prostate it was 110%. Also, the growth in the experiment on SK-MEL-5 melanoma is 101%; in the experiment with UACC-62 melanoma it was 115%; with LOX IMVI melanoma, 107%; in the experiment with SK-MEL-28 melanoma it was 108%; in the experiment on SK-MEL-2 melanoma, 111%; in the experiment on SN12C renal, 110%. Also, the growth in the experiment with UO-31 renal was 95.3%; in the experiment with TK-10 renal it was 102%; in the experiment with ACHN renal it was 93.8%; in the experiment on CAKI-1 renal, 99.2%; in the experiment with A498 renal, 120%; in the experiment on MOLT-4 leukemia it was 96.4%.

Take `CN(C(=S)S(=O)(=O)C12CC3CC(CC(C3)C1)C2)c1ccccc1`: the growth is 83.7% with HCT-15 colon; 105% in the experiment with HT29 colon; 98.9% in the experiment on SNB-75 CNS; 102% in the experiment with SNB-19 CNS; 108% in the experiment with U251 CNS; 82.8% with PC-3 prostate. Besides, the growth in the experiment on SK-MEL-5 melanoma is 101%; in the experiment on UACC-62 melanoma, 91.8%; in the experiment on LOX IMVI melanoma, 81.1%; with SK-MEL-28 melanoma, 107%; in the experiment with SK-MEL-2 melanoma, 69.2%; in the experiment with EKVX NSCLC, 104%. Besides, the growth with UO-31 renal was 71.5%; in the experiment on TK-10 renal it was 107%; in the experiment on ACHN renal, 93.9%; with CAKI-1 renal, 81.8%; in the experiment on A498 renal, 98.6%; with CCRF-CEM leukemia, 15.9%. Moreover, in the experiment with MOLT-4 leukemia, the growth was 11.9%.

Turning to `C1=NCCc2ccccc21`, the growth is 107% with HCT-15 colon; 117% with HT29 colon; 76.4% with SNB-75 CNS; 109% in the experiment on SNB-19 CNS; 92.9% with U251 CNS; 87.7% with PC-3 prostate. Moreover, the growth in the experiment on SK-MEL-5 melanoma was 95.3%; in the experiment with UACC-62 melanoma, 114%; in the experiment with LOX IMVI melanoma, 100%; in the experiment on SK-MEL-28 melanoma it was 110%; in the experiment on SK-MEL-2 melanoma it was 99.7%; with SN12C renal, 102%. The growth in the experiment on UO-31 renal is 84.3%; in the experiment with TK-10 renal, 119%; in the experiment with ACHN renal, 101%; with CAKI-1 renal, 99.7%; in the experiment with A498 renal it was 59.9%; in the experiment with CCRF-CEM leukemia it was 96.8%. For the same compound, the growth in the experiment with MOLT-4 leukemia is 101%.

Regarding `CC(C)C(C)(C)C(=O)C(C)(C)C(C)(C)C`, the growth was 96.9% with HCT-15 colon; 98.1% in the experiment on HT29 colon; 109% with SNB-75 CNS; 102% in the experiment with SNB-19 CNS; 92.9% in the experiment on U251 CNS; 98.8% in the experiment on PC-3 prostate. In addition, the growth in the experiment on SK-MEL-5 melanoma was 101%; in the experiment on UACC-62 melanoma, 102%; in the experiment on LOX IMVI melanoma, 93.3%; in the experiment on SK-MEL-28 melanoma it was 104%; in the experiment on SK-MEL-2 melanoma, 99.9%; in the experiment with SN12C renal, 98.2%. In addition, the growth in the experiment with UO-31 renal was 95.5%; in the experiment with TK-10 renal it was 96.2%; in the experiment on ACHN renal, 99.3%; in the experiment with CAKI-1 renal, 104%; in the experiment with A498 renal it was 83.9%; in the experiment on MOLT-4 leukemia, 110%.

With `NC(CCl)=NCC12CC3CC(CC(C3)C1)C2`, the growth in the experiment with HCT-15 colon was 9.53% (active); with HT29 colon, -13.6% (active); in the experiment with SNB-75 CNS it was 13.2%; with SNB-19 CNS, 22.2%; in the experiment on U251 CNS it was 6.8% (active); in the experiment with PC-3 prostate, 7.42% (active). Moreover, the growth in the experiment on SK-MEL-5 melanoma is 5.92% (active); in the experiment with UACC-62 melanoma, 32.7%; in the experiment with LOX IMVI melanoma, -33.6% (active); with SK-MEL-28 melanoma, 55.3%; with SK-MEL-2 melanoma, -44.6% (active); in the experiment on EKVX NSCLC, -7.97% (active). Also, the growth in the experiment with UO-31 renal is -98.5% (active); in the experiment with TK-10 renal it was -2.27% (active); with ACHN renal, 11.8%; in the experiment on A498 renal, 33%; in the experiment with MOLT-4 leukemia it was 27.4%.

For `CCCC(=O)CC(=O)c1ccccc1`, the growth in the experiment with HCT-15 colon is 103%; in the experiment with HT29 colon it was 91.1%; in the experiment on SNB-75 CNS, 105%; in the experiment with SNB-19 CNS it was 103%; with U251 CNS, 86%; in the experiment with PC-3 prostate, 94.7%. Further, the growth with SK-MEL-5 melanoma was 99.5%; in the experiment on UACC-62 melanoma, 103%; in the experiment with LOX IMVI melanoma it was 97.5%; in the experiment on SK-MEL-28 melanoma, 107%; in the experiment with SK-MEL-2 melanoma, 78.5%; with SN12C renal, 96.3%. Besides, the growth in the experiment on UO-31 renal was 90.8%; in the experiment on TK-10 renal, 94.8%; in the experiment on ACHN renal it was 105%; in the experiment on CAKI-1 renal, 107%; in the experiment on A498 renal, 70.4%; with CCRF-CEM leukemia, 97.5%. In addition, in the experiment on MOLT-4 leukemia, the growth is 107%.

With `CC1(C)CCC(C)(C)NC(=S)N1`, the growth in the experiment with HCT-15 colon was 98.7%; in the experiment with HT29 colon, 107%; in the experiment with SNB-75 CNS it was 105%; in the experiment on SNB-19 CNS, 102%; in the experiment on U251 CNS, 104%; in the experiment on PC-3 prostate it was 100%. In addition, the growth with SK-MEL-5 melanoma is 105%; with UACC-62 melanoma, 105%; in the experiment with LOX IMVI melanoma, 96.1%; in the experiment with SK-MEL-28 melanoma it was 109%; in the experiment with SK-MEL-2 melanoma, 94.1%; with SN12C renal, 97.1%. Also, the growth is 88.2% with UO-31 renal; 98% with TK-10 renal; 104% in the experiment on ACHN renal; 100% in the experiment on CAKI-1 renal; 112% in the experiment with A498 renal; 102% with CCRF-CEM leukemia. Besides, the growth with MOLT-4 leukemia was 97.5%.

For the origin of these results see PubChem BioAssay (NCI).
